Records with an inconclusive call do not appear. The source made the active and inactive calls. The call rests on the fitted dose curve; in most records, active means well fitted curve in the direction sought with a large enough effect; inconclusive means small, poorly fitted or top-dose-only effect, or another doubt; inactive means no such curve, though single readings can be large; an effect the other way counts as inactive or inconclusive.
Assays:
[1] = tested on: HACAT; test: qHTS assay to identify novel small-molecules to repurpose for Merkel cell carcinoma treatment (AID 1296009); conditions: MCC and control cell lines, CellTiter-Glo viability, 72 h; at 44.8 µM (top of the series) unless noted; further: nearly all actives have a fitted effect of over 60% in size
In short: (§1)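 qHTS format: cells treated with library compounds in DMSO across 8 (NPC) or 11 (MIPE) concentrations. Readout after 72 hr at 37 degree celsius was CellTiter-Glo luminescence.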

[2] = tested on: NIH3T3; test: as above; conditions: MCC and control cell lines, CellTiter-Glo viability, 72 h; at 44.8 µM (top of the series) unless noted
In short: as §1

[3] = tested on: C33A; test: Primary qHTS to identify gynecologic anti-cancer compounds using libraries of approved drugs and bioactive compounds (AID 1345084); conditions: Gynecologic cancer cell panel viability, ATPlite luminescence, 48 h; series mostly up to 57.5 µM; further: on the % scale 0 is the no-effect control and ±100 the full control effect; nearly all actives have a fitted effect of over 55% in size
In short: (§2)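 Cytotoxicity screen measuring ATP content by luciferase luminescence. Each compound is applied at five concentrations for 48 h at 37 C with 5% CO2.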

[4] = tested on: CAOV3; test: as above; conditions: Gynecologic cancer cell panel viability, ATPlite luminescence, 48 h; series mostly up to 57.5 µM
In short: as §2

[5] = tested on: CASKI; test: as above; conditions: Gynecologic cancer cell panel viability, ATPlite luminescence, 48 h; series mostly up to 57.5 µM
In short: as §2

[6] = tested on: Es-2; test: as above; conditions: Gynecologic cancer cell panel viability, ATPlite luminescence, 48 h; series mostly up to 57.5 µM
In short: as §2

[7] = tested on: HeLa; test: as above; conditions: Gynecologic cancer cell panel viability, ATPlite luminescence, 48 h; series mostly up to 57.5 µM
In short: as §2

[8] = tested on: Hek293T; test: as above; conditions: Gynecologic cancer cell panel viability, ATPlite luminescence, 48 h, control line for the selectivity index; series mostly up to 57.5 µM
In short: as §2

[9] = tested on: JEG-3; test: as above; conditions: Gynecologic cancer cell panel viability, ATPlite luminescence, 48 h; series mostly up to 57.5 µM
In short: as §2

O=C(NC1CCN(CC(F)(F)F)CC1)c1ccc(-c2cccc(F)c2)nc1
inactive: outcome [1] | outcome [2] | Potency [3] | Potency [4] | outcome [5] | Potency [6] | Potency [7] | Potency [8] | Potency [9]

CC1(C(=O)O)CCCC2(C)C3CCC4CC3(CCC12)CC4C(=O)O (stereo not drawn)
inactive: outcome [1] | outcome [2] | Potency [3] | Potency [4] | outcome [5] | Potency [6] | Potency [7] | Potency [8] | Potency [9]

Cc1cc(-n2c(=O)[nH]c(=O)n(C)c2=O)ccc1Oc1ccc(SC(F)(F)F)cc1
inactive: outcome [1] | outcome [2] | Potency [3] | Potency [4] | outcome [5] | Potency [6] | Potency [7] | Potency [8] | Potency [9]

CC(=O)OCC1OC(O[C@H]2CC[C@@]3(C)C(CC[C@]4(C)C3CC=C3[C@@H]5CC(C)(C)CC[C@]5(C(=O)O)CC[C@]34C)[C@]2(C)CO)C(O)C(O)C1OC1OC(C)C(O)C(OC2OCC(O)C(O)C2O)C1O (stereo partly drawn)
inactive: outcome [1] inactive [at 9.27 µM] | outcome [2] inactive [at 9.27 µM] | activity change, negative = cytotoxicity [3] -0.849% [at 11.6 µM] | activity change, negative = cytotoxicity [4] 3.79% [at 11.6 µM] | activity change, negative = cytotoxicity [5] 14.3% [at 11.6 µM] | activity change, negative = cytotoxicity [6] 2.8% [at 11.6 µM] | activity change, negative = cytotoxicity [7] 8.24% [at 11.6 µM] | activity change, negative = cytotoxicity [8] 6.88% [at 11.6 µM] | activity change, negative = cytotoxicity [9] 4.64% [at 11.6 µM]

OC[C@@]1(O)CO[C@@H](OC[C@H]2O[C@@H](Oc3ccccc3)[C@H](O)[C@@H](O)[C@@H]2O)[C@@H]1O
inactive: outcome [1] | outcome [2] | Potency [3] | Potency [4] | outcome [5] | Potency [6] | Potency [7] | Potency [8] | Potency [9]

Cc1occc(=O)c1O[C@@H]1O[C@H](CO)[C@@H](O)[C@H](O)[C@H]1O
inactive: outcome [1] | outcome [2] | Potency [3] | Potency [4] | outcome [5] | Potency [6] | Potency [7] | Potency [8] | Potency [9]

CC1OC(O[C@@H]2[C@H](O)[C@@H](OC3OC(CO)C(O)C(O)C3O)[C@H](OC(=O)[C@]34CCC(C)(C)C[C@H]3C3=CCC5[C@@]6(C)CC[C@H](O[C@@H]7O[C@H](C(=O)O)[C@@H](O)[C@H](O[C@@H]8OC[C@@H](O)[C@H](O)[C@H]8O)[C@H]7O[C@@H]7O[C@H](CO)[C@H](O)[C@H](O)[C@H]7O)[C@@](C)(C=O)C6CC[C@@]5(C)[C@]3(C)C[C@H]4O)O[C@@H]2C)C(O)C(O)C1OC1OCC(O)C(O)C1O (stereo partly drawn)
inactive: outcome [1] inactive [at 4.96 µM] | outcome [2] inactive [at 4.96 µM] | activity change, negative = cytotoxicity [3] 2.44% [at 6.55 µM] | activity change, negative = cytotoxicity [4] 8.46% [at 6.55 µM] | activity change, negative = cytotoxicity [5] 4.43% [at 6.55 µM] | activity change, negative = cytotoxicity [6] -4.12% [at 6.55 µM] | activity change, negative = cytotoxicity [7] 23.9% [at 6.55 µM] | activity change, negative = cytotoxicity [8] 0.666% [at 6.55 µM] | activity change, negative = cytotoxicity [9] 2.9% [at 6.55 µM]

C[C@@H]1O[C@@H](O[C@H]2[C@@H]3C=CO[C@@H](O[C@@H]4O[C@H](CO)[C@@H](O)[C@H](O)[C@H]4O)[C@@H]3[C@@]3(CO)O[C@@H]23)[C@H](O)[C@H](OC(=O)/C=C/c2ccc(O)c(O)c2)[C@H]1O
inactive: outcome [1] inactive [at 17.4 µM] | outcome [2] inactive [at 17.4 µM] | Potency [3] | Potency [4] | outcome [5] | Potency [6] | Potency [7] | Potency [8] | Potency [9]

O=C(O)Cn1nnc(-c2ccc(CN(CCCCOc3ccc(CN4CCCC4)cc3)CCc3ccccc3)cc2)n1
inactive: outcome [1] | outcome [2] | Potency [3] | Potency [4] | outcome [5] | Potency [6] | Potency [7] | Potency [8] | Potency [9]

CC1=C(CO)CC(C(C)C2CCC3C4CC=C5CC(OC6OC(COC7OC(CO)C(O)C(O)C7O)C(O)C(O)C6O)CC(O)C5(C)C4CCC23C)OC1=O (stereo not drawn)
inactive: outcome [1] inactive [at 17.4 µM] | outcome [2] inactive [at 17.4 µM] | Potency [3] | Potency [4] | outcome [5] | Potency [6] | Potency [7] | Potency [8] | Potency [9]

C=C1CCC2C(C)(C)CC(=O)CC2(C)C1CCC(C)CCO (stereo not drawn)
inactive: outcome [1] | outcome [2] | Potency [3] | Potency [4] | outcome [5] | Potency [6] | Potency [7] | Potency [8] | Potency [9]

O=C(O)CCc1c(C(=O)O)[nH]c2cc(Cl)cc(Cl)c12
inactive: outcome [1] inactive [at 17.4 µM] | outcome [2] inactive [at 17.4 µM] | Potency [3] | Potency [4] | outcome [5] | Potency [6] | Potency [7] | Potency [8] | Potency [9]

CCCCOc1nc(N)c2c(n1)N(Cc1cccc(CN3CCCC3)c1)CC(=O)N2
inactive: outcome [1] | outcome [2] | Potency [3] | Potency [4] | outcome [5] | Potency [6] | Potency [7] | Potency [8] | Potency [9]

CCC(C)C1NC(=O)C2C(C)CCN2C(=O)C(CC(O)CO)OC(=O)CCNC(=O)C(C)N(C)C(=O)C(C(C)C)N(C)C1=O (stereo not drawn)
inactive: outcome [1] inactive [at 17.4 µM] | outcome [2] inactive [at 17.4 µM] | Potency [3] | Potency [4] | outcome [5] | Potency [6] | Potency [7] | Potency [8] | Potency [9]

COC(=O)C1(C)CCCC2(C)c3ccc(C(C)C)cc3C(O)C(O)C12 (stereo not drawn)
inactive: outcome [1] | outcome [2] | Potency [3] | Potency [4] | outcome [5] | Potency [6] | Potency [7] | Potency [8] | Potency [9]

CC(C)NC(=O)c1ccc(C#Cc2ccncc2)cn1
inactive: outcome [1] | outcome [2] | Potency [3] | Potency [4] | outcome [5] | Potency [6] | Potency [7] | Potency [8] | Potency [9]

CC[C@@H]1[C@H]2CCCCN3C(=O)C[C@H]([C@@H]4[C@H]1OC(=O)[C@H]4C)[C@@H]23
inactive: outcome [1] | outcome [2] | Potency [3] | Potency [4] | outcome [5] | Potency [6] | Potency [7] | Potency [8] | Potency [9]

CC1=C(CC/C(C)=C/C(=O)O)[C@@]2(C)CCCC(C)(C)C2CC1=O (stereo partly drawn)
inactive: outcome [1] | outcome [2] | Potency [3] | Potency [4] | outcome [5] | Potency [6] | Potency [7] | Potency [8] | Potency [9]

CC1=CC(=O)CC(C)(C)[C@@]1(O)/C=C/C(C)O[C@@H]1O[C@H](CO)[C@@H](O)[C@H](O)[C@H]1O (stereo partly drawn)
inactive: outcome [1] inactive [at 17.4 µM] | outcome [2] inactive [at 17.4 µM] | Potency [3] | Potency [4] | outcome [5] | Potency [6] | Potency [7] | Potency [8] | Potency [9]

OC[C@@]1(O)CO[C@H](OC[C@H]2O[C@@H](OC(CCCCc3ccc(O)cc3)CCc3ccc(O)cc3)[C@H](O)[C@@H](O)[C@@H]2O)[C@@H]1O (stereo partly drawn)
inactive: outcome [1] inactive [at 17.4 µM] | outcome [2] inactive [at 17.4 µM] | Potency [3] | Potency [4] | outcome [5] | Potency [6] | Potency [7] | Potency [8] | Potency [9]

C=C1CC[C@@H]2C(C)(C)CCC[C@@]2(C)[C@@H]1CC/C(=C/C(=O)OC)COC(C)=O
inactive: outcome [1] | outcome [2] | Potency [3] | Potency [4] | outcome [5] | Potency [6] | Potency [7] | Potency [8] | Potency [9]

O=C(O)Cc1cn([C@@H]2O[C@H](CO)[C@@H](O)[C@H](O)[C@H]2O[C@@H]2O[C@H](CO)[C@@H](O)[C@H](O)[C@H]2O)c2ccccc12
inactive: outcome [1] inactive [at 17.4 µM] | outcome [2] inactive [at 17.4 µM] | Potency [3] | Potency [4] | outcome [5] | Potency [6] | Potency [7] | Potency [8] | Potency [9]

CC(=O)OC1C(O)C(C)(O)C(/C=C/C(=O)O)C2(C)CCCC(C)(C)C12 (stereo not drawn)
inactive: outcome [1] | outcome [2] | Potency [3] | Potency [4] | outcome [5] | Potency [6] | Potency [7] | Potency [8] | Potency [9]

C[C@@H]1O[C@@H](O[C@H]2[C@H](OC(=O)[C@]34CCC(C)(C)C[C@H]3C3=CCC5[C@@]6(C)C[C@@H](O)[C@@H](O)[C@@](C)(CO)C6[C@H](O)C[C@@]5(C)[C@]3(C)CC4)OC[C@H](O)[C@@H]2O)[C@H](O)[C@H](O)[C@H]1O[C@@H]1OC[C@@H](O)[C@H](O[C@H]2O[C@H](C)[C@@H](O)[C@H](O)[C@@H]2O)[C@H]1O (stereo partly drawn)
inactive: outcome [1] inactive [at 9.27 µM] | outcome [2] inactive [at 9.27 µM] | activity change, negative = cytotoxicity [3] -5.04% [at 11.6 µM] | activity change, negative = cytotoxicity [4] 7.19% [at 11.6 µM] | activity change, negative = cytotoxicity [5] 15.8% [at 11.6 µM] | activity change, negative = cytotoxicity [6] 6.09% [at 11.6 µM] | activity change, negative = cytotoxicity [7] 13.1% [at 11.6 µM] | activity change, negative = cytotoxicity [8] -1.53% [at 11.6 µM] | activity change, negative = cytotoxicity [9] 3.24% [at 11.6 µM]

COc1ccc(C2OCC3C(c4cc(OC)c5c(c4)OCO5)OCC23)cc1OC (stereo not drawn)
inactive: outcome [1] inactive [at 17.4 µM] | outcome [2] inactive [at 17.4 µM] | Potency [3] | Potency [4] | outcome [5] | Potency [6] | Potency [7] | Potency [8] | Potency [9]

COc1ccc(C2(O)c3ccccc3NC(=O)C2OC)cc1 (stereo not drawn)
inactive: outcome [1] | outcome [2] | Potency [3] | Potency [4] | outcome [5] | Potency [6] | Potency [7] | Potency [8] | Potency [9]

CC(=O)O[C@@H]1[C@@H](O)[C@H](C)O[C@@H](O[C@H]2[C@@H]3C=CO[C@@H](O[C@@H]4O[C@H](CO)[C@@H](O)[C@H](O)[C@H]4OC(C)=O)[C@@H]3[C@@]3(CO)O[C@@H]23)[C@@H]1OC(=O)/C=C/c1ccc(O)cc1
inactive: outcome [1] inactive [at 17.4 µM] | outcome [2] inactive [at 17.4 µM] | Potency [3] | Potency [4] | outcome [5] | Potency [6] | Potency [7] | Potency [8] | Potency [9]
